Assay outcomes (PubChem BioAssay)
Only some compounds are listed: those with a hit (about 1.6% of all), similar ones and a draw of the others.
NALP1 inh: NALP1 inflammasome inhibitors in reconstituted yeast, colorimetric, S. cerevisiae, triplicate retest. inhibition, % at 10 µM. 280,000 compounds, 0.61% hits. AID 2071, 2009. S. cerevisiae NALP1/ASC/caspase-1 growth, X-gal OD620, 72 h; in the data active = inhibition mostly above about 24%, no sharp cut-off; inactive = mostly below about 32%
HTR5A inv ctr: HTR5A inverse agonists in luminescence cell assay, primary screen, counter-screen for OPRM1-OPRD1 heterodimer inverse agonist project, full-deck HTS | 5-hydroxytryptamine receptor 5A (Homo sapiens), P47898 | HTR5A cell line, inverse agonism | 340,000 compounds, 0.083% hits | inhibition, % at 9.3 µM; in the data active = inhibition mostly above about 23%, no sharp cut-off; inactive = mostly below about 18%;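 also: 0% = cells with DMSO and 100% = no-cell wells with DMSO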
Target sequence (P47898 whole entry, looked up): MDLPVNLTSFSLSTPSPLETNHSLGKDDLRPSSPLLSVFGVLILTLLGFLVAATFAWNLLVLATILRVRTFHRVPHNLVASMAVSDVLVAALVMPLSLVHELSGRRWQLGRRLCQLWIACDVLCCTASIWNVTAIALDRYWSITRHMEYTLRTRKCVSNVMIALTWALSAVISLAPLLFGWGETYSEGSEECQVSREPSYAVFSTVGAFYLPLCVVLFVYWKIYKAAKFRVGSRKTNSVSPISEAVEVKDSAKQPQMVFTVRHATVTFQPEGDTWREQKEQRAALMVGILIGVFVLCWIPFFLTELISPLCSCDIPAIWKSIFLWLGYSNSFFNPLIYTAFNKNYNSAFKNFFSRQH
HTR5A ag ctr: HTR5A agonists in luminescence cell assay, primary screen, counter-screen for OPRM1-OPRD1 heterodimer agonist project, full-deck HTS | AID 504692, 2011 | 5-hydroxytryptamine receptor 5A (Homo sapiens), P47898 | 340,000 compounds, 0.61% hits | activation, % at 9.3 µM | cell-based; in the data active = activation mostly above about 9.5%, no sharp cut-off; inactive = mostly below about 7.6%;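 also: 0% = cells with vehicle only and 100% = reference agonist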
PolyA inh: polyadenylation inhibitors in yeast reporter cells, primary screen, luminescence, S. cerevisiae; S. cerevisiae SKY197-pL101 polyadenylation reporter, beta-gal luminescence; efflux-impaired pdr1/pdr3 knockout yeast; score 100 = 6 SD above DMSO; activity score, % at 12 µM; 300,000 compounds, 0.02% hits; AID 1875, 2009;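 active = lowest replicate activity score at least 50, where 100 means six control SD above control mean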;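 also: yeast exposed to compound for 9 h at 30 °C; higher score means more reporter readthrough which indicates perturbed polyadenylation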
MOR-DOR ag-1: agonists of OPRM1-OPRD1 heterodimerization, primary screen, cell-based, luminescence; Mu-type opioid receptor (Homo sapiens) + Delta-type opioid receptor (Homo sapiens), …; 340,000 compounds, 0.3% hits; cells; AID 504326, 2011; activation, % at 9.3 µM;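 also: 0% = vehicle-treated cells and 100% = reference agonist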
MOR-DOR inv ag-1: inverse agonists of MOR-DOR heterodimerization, primary screen, cell-based, luminescence. 340,000 compounds, 0.21% hits. inhibition, % at 9.3 µM. AID 504357, 2011. Mu-type opioid receptor (Homo sapiens) + Delta-type opioid receptor (Homo sapiens), …. cell-based MOR-DOR heterodimer luminescence, inverse agonism; in the data active = inhibition above about 22%, passing the limit was not always enough;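 also: 0% = cells with DMSO and 100% = wells without cells with DMSO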
MOR-DOR inv ag-2: inverse agonists of MOR-DOR heterodimerization, counter-screen for HTR5A inverse agonist project, cell-based, luminescence | inhibition, % at 9.3 µM | shares compounds with HTR5A inv ctr | 190 tested, under 10 active | AID 504912, 2011 | U2OS counter-screen cells, complementation luminescence; call rule not given here;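 also: 0% = cells with DMSO and 100% = wells without cells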
HTR5A inv confrm: HTR5A inverse agonists, retest of hits, confirmation, cell-based, luminescence; shares compounds with HTR5A inv ctr; HTR5A-expressing cells, inverse agonism; inhibition, % at 9.3 µM; 190 tested, under 10 active; AID 504916, 2011; call rule not given here;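 also: 0% = cells with DMSO and 100% = no cells with DMSO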
MOR-DOR ag-2: OPRM1-OPRD1 heterodimerization promoters, counter-screen for HTR5A agonist project, cell-based, luminescence | 800 compounds, 13% hits | U2OS counter-screen cells, complementation luminescence, 3 h | activation, % at 9.3 µM | shares compounds with HTR5A ag ctr | AID 504913, 2011
HTR5A ag conf: HTR5A agonists, retest of hits, confirmation, cell-based, luminescence; shares compounds with HTR5A ag ctr; HTR5A agonist cell assay; activation, % at 9.3 µM; 800 compounds, 17% hits; AID 504915, 2011; in the data active = activation above about 17%;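 also: 0% = cells with vehicle only and 100% = full reference agonist response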
* = called active by the depositor; i = inactive; · = no result shown. Rule as the data show it, unless noted: active = activation above about 18%; inactive = the rest.

SMILES	NALP1 inh	HTR5A inv ctr	HTR5A ag ctr	PolyA inh	MOR-DOR ag-1	MOR-DOR inv ag-1	MOR-DOR inv ag-2	HTR5A inv confrm	others
COC(=O)CNc1nc(-c2cccnc2)nc2ccccc12	6	-27	1	·	-2	9	·	·
COc1ccccc1-c1nnc(NC(=O)CCS(=O)(=O)c2ccccc2)o1	1	40*	-1	-8	-2	13	-8	2
Cc1ccc(/C=C/c2nnc(-c3ccc(C)cc3)o2)cc1	9	42*	-18	0	2	-13	-42	-199
Cc1nc2cc(NC(=O)Nc3ccc(N4CCOCC4)cc3)ccc2n1C	-12	42*	-2	8	-2	10	-60	-7
CSc1ccc(/C=N/n2c(Cc3ccc(Br)cc3)n[nH]c2=S)cc1	7	32*	-13	-12	6	-30	-39	13
N#Cc1ccccc1OCC(=O)N(Cc1nnc(-c2ccccc2Cl)o1)C1CC1	·	3	-1	16	-2	9	·	·
Cc1ccc2nc3c(c(Nc4ccc5c(c4)OCCO5)c2c1)CCC3	43	-190	41*	-1	-2	10	·	·	MOR-DOR ag-2=2;HTR5A ag conf=60*
CN1CC[C@]23c4ccccc4N[C@H]1[C@]21CCN(C)[C@H]3Nc2ccccc21	·	-16	4	·	0	2	·	·
CCN(CC)CCCNc1nc2cc(OC)c(OC)cc2c2nc(-c3cccnc3)nn12	-1	-18	7	-5	1	-3	·	·
Cc1ccc(NC(=O)C2CCN(c3ncnc4sc(C)c(C)c34)CC2)cc1S(=O)(=O)N(C)C	·	-54	20*	-15	1	-9	·	·	MOR-DOR ag-2=-2;HTR5A ag conf=-2
Cc1ccc2sc(=O)[nH]c2c1	4	7	3	9	-2	10	·	·
CN1CCN(c2ncnc3c2c(-c2ccccc2)cn3-c2ccc(F)cc2)CC1	7	39*	-16	-17	-6	27	i	-36
CCN(CC)CC#CCC(O)(c1ccccc1)c1ccccc1	22	-22	5	11	0	0	·	·
COc1ccc(C2=NS(=O)(=O)N(C)C(C(=O)Nc3ccc(F)cc3F)=C2)cc1	14	-42	14	-4	2	-10	·	·
COc1cccc(C2CC(=O)Nc3cc(OC)c(OC)cc32)c1 (stereo unspecified)	4	-4	1	7	-1	6	·	·
Cc1cc(Sc2nc(NC(C)C)nc(NC(C)C)n2)nc(Cl)n1	12	15	4	17	-1	6	·	·
CN(Cc1ccccc1)/C(=N/O)c1cccc(Cl)c1	2	1	0	-9	-1	4	·	·
COc1cc(/C=C2\SC(=S)N(NC(=O)c3cccnc3)C2=O)ccc1O	·	22*	-7	86*	-5	24	-397	-22
CC(C)C[C@@H](CO)N1CCN(Cc2cccnc2)CCC1=O	0	28*	-10	-6	-2	9	-8	-5
COc1cccc(CNC(=O)Cc2ccc(S(=O)(=O)N3CCOCC3)s2)c1	·	38*	-15	-1	2	-13	49*	-5
CC1C/C(=N\NC(=S)NC(C)C)CC(C)(C)C1 (stereo unspecified)	-5	-28	4	1	0	-1	·	·
CCc1ccc2[nH]c(=O)c(CN(Cc3ccc4c(c3)OCO4)Cc3nnnn3C3CCCC3)cc2c1	18	3	19*	-1	8	-48	·	·	MOR-DOR ag-2=6;HTR5A ag conf=2
CCOC(=O)C(=CNc1cc(C)ccc1C)C(=O)OCC	8	-5	-1	-7	6	-32	·	·
CCCOc1cccc(C(=O)N/N=C/c2ccoc2)c1	13	45*	9	11	-3	19	-6	-5
CC(C)NC(=O)c1cnc(N2CCN(c3ccccn3)CC2)c2ccccc12	28	44*	4	11	0	0	-18	5
SMILES	NALP1 inh	HTR5A inv ctr	HTR5A ag ctr	PolyA inh	MOR-DOR ag-1	MOR-DOR inv ag-1	MOR-DOR inv ag-2	HTR5A inv confrm	others
COc1ccc(/C=C(/NC(=O)c2cccs2)C(=O)NCc2ccco2)cc1OC	-5	44*	14	-15	-1	8	-37	-8
C=CCSc1nnc(CC(OC)OC)n1-c1ccccc1	-13	39*	3	10	1	-9	-11	-8
O=S(NCc1ccco1)C12CC3CC(CC(C3)C1)C2 (stereo unspecified)	-76	40*	-1	8	-3	12	-299	-20
CCN(C(=O)COC(=O)c1nc(Cl)ccc1Cl)c1c(N)n(Cc2ccccc2)c(=O)[nH]c1=O	·	-20	7	·	-1	3	·	·
CCOC(=O)Cc1csc(NC(=S)NC(=O)C(C)(C)C)n1	14	2	3	-7	-2	15	·	·
Cc1ccc(NS(=O)(=O)c2cccc(C(=O)NCC(c3ccc(F)cc3)N3CCOCC3)c2)cc1 (stereo unspecified)	·	-10	3	2	2	-10	·	·
OCC[C@@H]1C[C@H](O)[C@@H](O)[C@@]2(OCCCc3ccccc32)O1	23	44*	-17	0	0	0	-5	3
O=C(NN1C(=O)/C(=C/c2ccc(O)c(O)c2)SC1=S)c1ccccc1	0	31*	-8	2	-6	30	-173	-2
Cc1cc(O)c(NC(=S)NC(=O)c2ccc(-c3ccc(Cl)cc3)o2)cc1C	18	65*	-29	-17	-5	23	-139	-10
CCOc1ccccc1NC(=S)N(CCOC)C1CCN(C(C)=O)CC1	·	12	15*	-19	-1	5	·	·	MOR-DOR ag-2=3;HTR5A ag conf=-1
COc1cc(/C=C2/SC(=S)N(CC3CCCO3)C2=O)ccc1O (stereo unspecified)	25	44*	-11	-1	1	-4	-69	28
O=S(=O)(/N=C(/Nc1cccc2ccccc12)c1ccccc1)c1ccc(F)cc1	15	-27	-1	-3	1	-6	·	·
C[C@@]12CCC=C[C@H]1[C@H](c1ccc(/C=C/c3ccccc3)cc1F)N(Cc1ccccc1)C2=O	6	10	-4	7	-1	5	·	·
